# According to publication PMC7862700, “An all-to-all approach to the identification of sequence-specific readers for epigenetic DNA modifications on cytosine”:
# Tests used:
# Test in all cases: DAPPL (digital affinity profiling via proximity ligation, sequencing); 10 mM Tris-HCl pH 7.5, 50 mM NaCl, 1 mM DTT, 4% glycerol, room temperature, 30 min; GST-TFs on glutathione beads, 16-mer random dsDNA library, 0.1% formaldehyde crosslink after washing; high values mean tight binding
# FEV = molecular target: T1, FEV (Homo sapiens, UniProt Q99581 1-238); conditions: protein: recombinant; tags: N-terminal GST; dsDNA, one strand shown
# T1 sequence: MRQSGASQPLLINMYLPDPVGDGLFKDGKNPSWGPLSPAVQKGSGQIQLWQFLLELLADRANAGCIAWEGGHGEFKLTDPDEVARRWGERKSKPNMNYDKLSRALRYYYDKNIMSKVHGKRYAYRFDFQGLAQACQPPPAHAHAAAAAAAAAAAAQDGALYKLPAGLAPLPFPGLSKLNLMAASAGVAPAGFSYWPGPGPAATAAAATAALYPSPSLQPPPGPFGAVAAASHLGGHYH
# Procedure, shortened: (§1)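 Beads coated with glutathione captured GST-fused human transcription factors that had been expressed in yeast, and the factors were then given DNA barcodes and pooled with a tag-only sample. The pools were incubated with 200 nmole of a random double-stranded 16-mer DNA library in Tris/NaCl/DTT/glycerol buffer for 30 min at room temperature, washed, crosslinked with 0.1% formaldehyde and proximity-ligated with BsaI/T4 ligase at 37 °C for 1 h. PCR amplification and Illumina NextSeq500 sequencing came last. Binding signal is each hexamer's read frequency for a factor divided by its frequency for the tag-only sample.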
# ETV5 = ETV5 (Homo sapiens, UniProt P41161 1-510); conditions: protein: recombinant; tags: N-terminal GST; dsDNA, one strand shown
# ETV5, sequence (P41161 whole entry): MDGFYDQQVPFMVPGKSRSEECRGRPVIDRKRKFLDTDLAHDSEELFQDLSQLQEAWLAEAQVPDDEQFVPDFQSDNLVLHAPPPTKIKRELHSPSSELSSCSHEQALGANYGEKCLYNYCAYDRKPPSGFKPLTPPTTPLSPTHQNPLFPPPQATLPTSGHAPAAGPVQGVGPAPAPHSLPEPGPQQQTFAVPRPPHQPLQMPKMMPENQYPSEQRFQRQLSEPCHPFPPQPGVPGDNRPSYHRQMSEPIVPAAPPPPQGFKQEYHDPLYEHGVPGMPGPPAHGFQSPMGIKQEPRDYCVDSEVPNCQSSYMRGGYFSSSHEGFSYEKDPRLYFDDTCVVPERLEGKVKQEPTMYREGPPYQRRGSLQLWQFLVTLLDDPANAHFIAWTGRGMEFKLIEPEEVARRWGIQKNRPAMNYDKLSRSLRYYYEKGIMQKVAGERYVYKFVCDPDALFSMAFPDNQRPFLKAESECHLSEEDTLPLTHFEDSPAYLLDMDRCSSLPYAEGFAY
# Procedure, shortened: as §1
# HSF1 = HSF1 (Homo sapiens, UniProt Q00613 1-529); conditions: protein: recombinant; tags: N-terminal GST; chain copies: 3; dsDNA, one strand shown
# HSF1, sequence (Q00613 whole entry): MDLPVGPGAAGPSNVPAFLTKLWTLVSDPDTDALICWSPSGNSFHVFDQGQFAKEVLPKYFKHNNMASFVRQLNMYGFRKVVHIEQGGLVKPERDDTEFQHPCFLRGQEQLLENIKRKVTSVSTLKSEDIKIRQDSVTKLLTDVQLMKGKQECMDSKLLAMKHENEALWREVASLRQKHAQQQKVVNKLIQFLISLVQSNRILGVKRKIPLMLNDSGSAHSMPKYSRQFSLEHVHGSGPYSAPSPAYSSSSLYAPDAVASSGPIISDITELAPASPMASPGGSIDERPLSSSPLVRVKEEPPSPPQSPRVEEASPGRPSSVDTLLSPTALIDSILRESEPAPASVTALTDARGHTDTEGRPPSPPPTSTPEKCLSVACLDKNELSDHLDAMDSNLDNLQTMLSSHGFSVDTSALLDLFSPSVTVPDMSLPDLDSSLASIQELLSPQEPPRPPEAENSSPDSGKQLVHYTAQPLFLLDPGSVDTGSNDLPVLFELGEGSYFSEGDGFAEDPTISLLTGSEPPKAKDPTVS
# Procedure, shortened: as §1
# SPIC = molecular target: T2, SPIC (Homo sapiens, UniProt Q8N5J4 1-248); conditions: protein: recombinant; tags: N-terminal GST; dsDNA, one strand shown
# T2 sequence: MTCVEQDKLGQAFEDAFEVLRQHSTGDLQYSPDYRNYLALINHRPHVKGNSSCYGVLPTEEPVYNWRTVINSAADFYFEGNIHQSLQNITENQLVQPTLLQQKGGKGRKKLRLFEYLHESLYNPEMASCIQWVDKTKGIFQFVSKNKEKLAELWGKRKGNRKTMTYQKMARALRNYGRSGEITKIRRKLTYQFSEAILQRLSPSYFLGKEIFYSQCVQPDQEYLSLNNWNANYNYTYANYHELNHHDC
# Procedure, shortened: as §1
# ELF4 = ELF4 (Homo sapiens, UniProt Q99607 1-663); conditions: protein: recombinant; tags: N-terminal GST; dsDNA, one strand shown
# ELF4, sequence (Q99607 whole entry): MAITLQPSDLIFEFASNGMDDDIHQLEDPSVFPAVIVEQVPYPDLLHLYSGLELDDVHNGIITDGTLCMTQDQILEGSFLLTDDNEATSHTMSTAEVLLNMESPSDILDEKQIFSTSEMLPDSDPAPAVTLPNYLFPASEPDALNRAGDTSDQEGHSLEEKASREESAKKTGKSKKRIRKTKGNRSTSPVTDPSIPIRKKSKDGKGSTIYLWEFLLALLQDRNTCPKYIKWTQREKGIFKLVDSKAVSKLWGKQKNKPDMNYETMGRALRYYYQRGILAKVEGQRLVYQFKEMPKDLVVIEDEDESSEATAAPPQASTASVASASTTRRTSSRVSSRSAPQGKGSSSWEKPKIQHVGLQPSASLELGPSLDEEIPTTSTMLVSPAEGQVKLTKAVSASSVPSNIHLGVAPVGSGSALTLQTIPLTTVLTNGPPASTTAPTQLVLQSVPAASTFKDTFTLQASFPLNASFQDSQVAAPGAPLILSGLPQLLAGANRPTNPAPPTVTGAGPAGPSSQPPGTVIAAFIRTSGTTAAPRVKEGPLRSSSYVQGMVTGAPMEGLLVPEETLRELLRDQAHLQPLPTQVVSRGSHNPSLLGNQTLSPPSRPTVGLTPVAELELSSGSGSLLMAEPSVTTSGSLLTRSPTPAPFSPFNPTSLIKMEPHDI
# Procedure, shortened: as §1
# ELK4 = molecular target: T3, ELK4 (Homo sapiens, UniProt P28324-2 1-405); conditions: protein: recombinant; tags: N-terminal GST; dsDNA, one strand shown
# T3 sequence: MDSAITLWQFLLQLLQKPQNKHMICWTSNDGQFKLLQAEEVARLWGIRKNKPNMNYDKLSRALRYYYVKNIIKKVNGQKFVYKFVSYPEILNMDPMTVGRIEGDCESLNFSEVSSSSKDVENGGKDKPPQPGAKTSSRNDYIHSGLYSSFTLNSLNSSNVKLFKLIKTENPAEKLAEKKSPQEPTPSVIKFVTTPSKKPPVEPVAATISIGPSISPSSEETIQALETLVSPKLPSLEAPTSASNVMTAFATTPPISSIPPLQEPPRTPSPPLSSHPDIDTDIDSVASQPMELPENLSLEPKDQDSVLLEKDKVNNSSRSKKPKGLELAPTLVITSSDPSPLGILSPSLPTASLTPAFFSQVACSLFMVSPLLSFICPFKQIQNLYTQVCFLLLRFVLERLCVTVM
# Procedure, shortened: as §1
# ETV2 = molecular target: T4, ETV2 (Homo sapiens, UniProt O00321 1-342); conditions: protein: recombinant; tags: N-terminal GST; dsDNA, one strand shown
# T4 sequence: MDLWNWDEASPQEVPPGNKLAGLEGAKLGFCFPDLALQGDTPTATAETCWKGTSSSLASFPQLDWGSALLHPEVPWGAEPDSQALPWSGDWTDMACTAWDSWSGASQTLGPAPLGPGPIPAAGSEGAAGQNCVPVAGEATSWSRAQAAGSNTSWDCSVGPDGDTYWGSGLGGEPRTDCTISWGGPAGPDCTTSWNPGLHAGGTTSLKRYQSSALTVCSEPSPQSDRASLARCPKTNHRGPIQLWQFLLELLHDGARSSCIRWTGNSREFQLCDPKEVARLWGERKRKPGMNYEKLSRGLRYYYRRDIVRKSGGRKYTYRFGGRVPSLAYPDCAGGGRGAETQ
# Procedure, shortened: as §1
# ELF3 = molecular target: T5, ELF3 (Homo sapiens, UniProt P78545 1-371); conditions: protein: recombinant; tags: N-terminal GST; dsDNA, one strand shown
# T5 sequence: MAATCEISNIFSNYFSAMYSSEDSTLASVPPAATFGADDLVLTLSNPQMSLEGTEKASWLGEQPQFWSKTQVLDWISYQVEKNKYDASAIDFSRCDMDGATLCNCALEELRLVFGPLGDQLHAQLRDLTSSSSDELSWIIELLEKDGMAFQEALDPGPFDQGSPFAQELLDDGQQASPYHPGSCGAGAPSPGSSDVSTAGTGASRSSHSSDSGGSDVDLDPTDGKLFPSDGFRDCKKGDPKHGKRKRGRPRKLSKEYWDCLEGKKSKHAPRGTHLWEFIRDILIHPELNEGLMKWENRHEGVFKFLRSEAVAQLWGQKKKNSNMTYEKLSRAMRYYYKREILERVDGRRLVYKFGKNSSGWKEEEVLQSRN
# Procedure, shortened: as §1
# CRX = CRX (Homo sapiens, UniProt O43186 1-299); conditions: protein: recombinant; tags: N-terminal GST; dsDNA, one strand shown
# CRX, sequence (O43186 whole entry): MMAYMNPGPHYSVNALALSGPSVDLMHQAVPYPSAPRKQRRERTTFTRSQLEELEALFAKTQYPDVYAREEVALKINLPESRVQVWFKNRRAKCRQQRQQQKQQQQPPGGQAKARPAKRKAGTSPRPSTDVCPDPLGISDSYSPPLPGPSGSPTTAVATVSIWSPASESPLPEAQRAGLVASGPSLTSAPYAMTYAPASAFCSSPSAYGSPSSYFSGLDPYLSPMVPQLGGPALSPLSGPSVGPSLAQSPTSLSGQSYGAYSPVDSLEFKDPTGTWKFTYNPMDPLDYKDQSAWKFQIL
# Procedure, shortened: as §1
# ETV1 = ETV1 (Homo sapiens, UniProt P50549 1-477); conditions: protein: recombinant; tags: N-terminal GST; dsDNA, one strand shown
# ETV1, sequence (P50549 whole entry): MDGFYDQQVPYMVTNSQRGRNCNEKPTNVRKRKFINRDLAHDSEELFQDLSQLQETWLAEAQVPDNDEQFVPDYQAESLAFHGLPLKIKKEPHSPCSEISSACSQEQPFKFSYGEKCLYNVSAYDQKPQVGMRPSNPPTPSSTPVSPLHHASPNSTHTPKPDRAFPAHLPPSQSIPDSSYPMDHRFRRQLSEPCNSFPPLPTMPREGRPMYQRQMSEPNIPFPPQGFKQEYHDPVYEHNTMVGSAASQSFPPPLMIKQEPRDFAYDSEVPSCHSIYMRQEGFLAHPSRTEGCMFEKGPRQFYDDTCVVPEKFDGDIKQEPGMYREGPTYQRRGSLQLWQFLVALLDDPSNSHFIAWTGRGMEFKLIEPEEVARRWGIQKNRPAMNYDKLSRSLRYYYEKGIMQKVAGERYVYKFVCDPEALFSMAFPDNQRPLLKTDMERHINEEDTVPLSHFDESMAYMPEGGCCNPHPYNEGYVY
# Procedure, shortened: as §1
# ERF = molecular target: T6, ERF (Homo sapiens, UniProt P50548 1-548); conditions: protein: recombinant; tags: N-terminal GST; dsDNA, one strand shown
# T6 sequence: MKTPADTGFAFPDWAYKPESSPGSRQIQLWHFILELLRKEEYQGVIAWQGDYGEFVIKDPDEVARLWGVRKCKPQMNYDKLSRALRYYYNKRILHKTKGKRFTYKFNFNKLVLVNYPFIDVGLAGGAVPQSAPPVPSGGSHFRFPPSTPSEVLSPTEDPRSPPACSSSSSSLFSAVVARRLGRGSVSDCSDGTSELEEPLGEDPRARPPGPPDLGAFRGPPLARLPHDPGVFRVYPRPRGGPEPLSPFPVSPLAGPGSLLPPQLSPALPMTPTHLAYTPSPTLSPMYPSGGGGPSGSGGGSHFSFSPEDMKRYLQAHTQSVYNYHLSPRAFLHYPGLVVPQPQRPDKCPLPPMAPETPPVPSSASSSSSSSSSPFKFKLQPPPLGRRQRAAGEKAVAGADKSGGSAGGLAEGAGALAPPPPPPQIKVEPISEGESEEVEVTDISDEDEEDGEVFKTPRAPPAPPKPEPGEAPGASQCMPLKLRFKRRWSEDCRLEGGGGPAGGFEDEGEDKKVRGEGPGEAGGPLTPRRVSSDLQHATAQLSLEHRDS
# Procedure, shortened: as §1
# ETV3L = molecular target: T7, ETV3L (Homo sapiens, UniProt Q6ZN32 1-361); conditions: protein: recombinant; tags: N-terminal GST; dsDNA, one strand shown
# T7 sequence: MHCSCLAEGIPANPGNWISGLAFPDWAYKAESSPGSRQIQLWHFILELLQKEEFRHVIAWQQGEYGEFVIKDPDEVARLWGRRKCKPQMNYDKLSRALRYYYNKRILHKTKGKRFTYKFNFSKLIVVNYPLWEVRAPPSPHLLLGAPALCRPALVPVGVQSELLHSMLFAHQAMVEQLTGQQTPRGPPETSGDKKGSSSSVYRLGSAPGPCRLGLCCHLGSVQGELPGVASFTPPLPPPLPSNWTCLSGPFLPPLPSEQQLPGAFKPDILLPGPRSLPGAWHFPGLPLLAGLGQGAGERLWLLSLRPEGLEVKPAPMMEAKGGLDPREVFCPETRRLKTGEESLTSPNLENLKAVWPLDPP
# Procedure, shortened: as §1
# ETS2 = molecular target: T8, ETS2 (Homo sapiens, UniProt P15036 1-469); conditions: protein: recombinant; tags: N-terminal GST; dsDNA, one strand shown
# T8 sequence: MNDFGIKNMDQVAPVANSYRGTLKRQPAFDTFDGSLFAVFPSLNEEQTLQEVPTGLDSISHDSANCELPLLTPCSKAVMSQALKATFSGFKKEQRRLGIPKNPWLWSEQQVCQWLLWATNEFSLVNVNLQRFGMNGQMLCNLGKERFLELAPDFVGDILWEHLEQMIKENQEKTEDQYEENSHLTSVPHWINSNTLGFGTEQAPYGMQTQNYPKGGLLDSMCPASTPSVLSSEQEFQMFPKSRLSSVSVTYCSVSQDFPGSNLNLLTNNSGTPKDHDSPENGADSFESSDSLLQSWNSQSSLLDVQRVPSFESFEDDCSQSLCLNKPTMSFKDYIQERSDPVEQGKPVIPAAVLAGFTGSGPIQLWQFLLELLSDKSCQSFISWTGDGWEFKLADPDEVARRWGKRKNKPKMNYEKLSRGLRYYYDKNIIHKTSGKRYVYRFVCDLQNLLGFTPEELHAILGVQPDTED
# Procedure, shortened: as §1
# SPDEF = molecular target: T9, SPDEF (Homo sapiens, UniProt O95238 1-335); conditions: protein: recombinant; tags: N-terminal GST; dsDNA, one strand shown
# T9 sequence: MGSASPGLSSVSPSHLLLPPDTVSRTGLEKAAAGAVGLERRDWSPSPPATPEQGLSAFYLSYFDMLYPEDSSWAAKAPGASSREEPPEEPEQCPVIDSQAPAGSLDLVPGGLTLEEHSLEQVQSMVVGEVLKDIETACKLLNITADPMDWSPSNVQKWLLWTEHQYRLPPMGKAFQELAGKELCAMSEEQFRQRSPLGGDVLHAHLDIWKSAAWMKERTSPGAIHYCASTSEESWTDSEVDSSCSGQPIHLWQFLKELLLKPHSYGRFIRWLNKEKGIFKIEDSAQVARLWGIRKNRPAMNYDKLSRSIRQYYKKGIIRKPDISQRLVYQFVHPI
# Procedure, shortened: as §1
# ETV7 = molecular target: T10, ETV7 (Homo sapiens, UniProt Q9Y603 1-341); conditions: protein: recombinant; tags: N-terminal GST; dsDNA, one strand shown
# T10 sequence: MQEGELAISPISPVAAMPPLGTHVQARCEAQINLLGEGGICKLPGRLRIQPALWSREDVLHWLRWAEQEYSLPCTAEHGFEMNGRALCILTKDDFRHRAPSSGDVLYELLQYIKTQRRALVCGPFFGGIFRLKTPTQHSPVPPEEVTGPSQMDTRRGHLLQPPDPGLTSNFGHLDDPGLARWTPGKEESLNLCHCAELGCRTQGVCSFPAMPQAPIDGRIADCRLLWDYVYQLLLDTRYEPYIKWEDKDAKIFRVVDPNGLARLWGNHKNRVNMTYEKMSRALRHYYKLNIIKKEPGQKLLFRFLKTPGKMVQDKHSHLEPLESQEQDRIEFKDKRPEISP
# Procedure, shortened: as §1
# ELF5 = molecular target: T11, ELF5 (Homo sapiens, UniProt Q9UKW6-2 1-255); conditions: protein: recombinant; tags: N-terminal GST; dsDNA, one strand shown
# T11 sequence: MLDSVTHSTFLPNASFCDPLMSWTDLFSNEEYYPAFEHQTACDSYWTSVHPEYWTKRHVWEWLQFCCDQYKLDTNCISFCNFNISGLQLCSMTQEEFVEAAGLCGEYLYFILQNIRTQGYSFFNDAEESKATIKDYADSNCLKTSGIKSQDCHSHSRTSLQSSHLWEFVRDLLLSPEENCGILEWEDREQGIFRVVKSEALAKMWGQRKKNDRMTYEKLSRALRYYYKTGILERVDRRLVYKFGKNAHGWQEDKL
# Procedure, shortened: as §1
# ETV3 = molecular target: T12, ETV3 (Homo sapiens, UniProt P41162-2 1-143); conditions: protein: recombinant; tags: N-terminal GST; dsDNA, one strand shown
# T12 sequence: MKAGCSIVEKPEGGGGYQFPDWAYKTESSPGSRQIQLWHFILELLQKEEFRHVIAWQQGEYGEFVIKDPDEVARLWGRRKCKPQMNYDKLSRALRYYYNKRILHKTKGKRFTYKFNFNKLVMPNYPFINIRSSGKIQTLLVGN
# Procedure, shortened: as §1
# ETV6 = ETV6 (Homo sapiens, UniProt P41212 1-452); conditions: protein: recombinant; tags: N-terminal GST; dsDNA, one strand shown
# ETV6, sequence (P41212 whole entry): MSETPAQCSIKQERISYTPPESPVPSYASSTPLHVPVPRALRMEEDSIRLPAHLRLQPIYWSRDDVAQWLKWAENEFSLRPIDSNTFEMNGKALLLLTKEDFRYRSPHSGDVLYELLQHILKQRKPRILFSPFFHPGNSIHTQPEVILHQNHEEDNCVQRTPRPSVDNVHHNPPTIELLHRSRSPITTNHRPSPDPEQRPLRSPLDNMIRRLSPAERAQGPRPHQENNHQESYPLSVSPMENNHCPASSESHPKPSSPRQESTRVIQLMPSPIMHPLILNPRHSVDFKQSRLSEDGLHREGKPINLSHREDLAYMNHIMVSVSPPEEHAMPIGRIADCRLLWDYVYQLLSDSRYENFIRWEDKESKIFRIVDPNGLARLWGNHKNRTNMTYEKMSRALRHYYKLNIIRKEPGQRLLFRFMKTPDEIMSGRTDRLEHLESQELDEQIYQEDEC
# Procedure, shortened: as §1
sequence,measurement,setting,value
GATTCC,binding signal,FEV,"1.09 fold enrichment (6-mer frequency, TF over GST control)"
same,binding signal,ETV5,"1.21 fold enrichment (6-mer frequency, TF over GST control)"
same,binding signal,HSF1,"1.34 fold enrichment (6-mer frequency, TF over GST control)"
same,binding signal,SPIC,"1.18 fold enrichment (6-mer frequency, TF over GST control)"
same,binding signal,ELF4,"1.19 fold enrichment (6-mer frequency, TF over GST control)"
same,binding signal,ELK4,"1.13 fold enrichment (6-mer frequency, TF over GST control)"
same,binding signal,ETV2,"1.13 fold enrichment (6-mer frequency, TF over GST control)"
same,binding signal,ELF3,"1.09 fold enrichment (6-mer frequency, TF over GST control)"
same,binding signal,CRX,"1.15 fold enrichment (6-mer frequency, TF over GST control)"
same,binding signal,ETV1,"1.21 fold enrichment (6-mer frequency, TF over GST control)"
same,binding signal,ERF,"1.15 fold enrichment (6-mer frequency, TF over GST control)"
same,binding signal,ETV3L,"1.22 fold enrichment (6-mer frequency, TF over GST control)"
same,binding signal,ETS2,"1.14 fold enrichment (6-mer frequency, TF over GST control)"
same,binding signal,SPDEF,"1.29 fold enrichment (6-mer frequency, TF over GST control)"
same,binding signal,ETV7,"1.11 fold enrichment (6-mer frequency, TF over GST control)"
same,binding signal,ELF5,"1.21 fold enrichment (6-mer frequency, TF over GST control)"
same,binding signal,ETV3,"1.24 fold enrichment (6-mer frequency, TF over GST control)"
same,binding signal,ETV6,"1.14 fold enrichment (6-mer frequency, TF over GST control)"
